# dFosB activator = enhances mouse delta FosB homodimer DNA binding; P13346; purified delta FosB, TAMRA-CDK5 oligo fluorescence polarization; percent of positive-control signal above neutral wells; activation, % at 25 µM; actives 0.99% (n = 340,000);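 active means mean activation above about 17%, with every replicate also reaching it, limit read from the data, passing the limit was not always enough; inconclusive means only one of the two conditions met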
# INS-1E GSIS act = primary screen for activators of insulin secretion dependent on glucose, INS-1E cells, GLuc reporter luminescence | INS-1E GLuc reporter insulin secretion, 2-3 h | activation, % at 16.6 µM | actives 0.61% (n = 370,000);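 active means lowest replicate activation of at least 40%, so every replicate reaches that level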;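 further: 0% = median of neutral control wells and 100% = median of IBMX positive control wells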
# DENV2 CPE rescue = inhibitors of DENV2 cytopathic effect; DENV2-infected cells, cytopathic effect rescue, plate reader; CPE inhibition, % at 9.99 µM; actives 1.7% (n = 350,000); AID 651640; in the data active means CPE inhibition above about 20%, passing the limit was not always enough; inconclusive means no clear call, values can overlap the other calls; tested in BHK-21 cells;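 further: 0% = median of neutral control wells and 100% = median of positive control wells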
# RAD52 inh = RAD52 (human) annealing inhibition; actives 0.46% (n = 360,000); recombinant RAD52 DNA annealing, FRET fluorescence; AID 651710; P43351; inhibition, % at 18.7 µM;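 active means every replicate showing at least 50% inhibition; inconclusive means mean inhibition at least 50% but not in every replicate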
# RAD54 branch = blocks human RAD54 Holliday junction branch migration; FAM/BHQ fluorescence; inhibition, % at 10.4 µM; actives 0.14% (n = 360,000); AID 602329;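 active means mean normalized replicate activity at least 40 and at least half of replicates scoring 40 or more; inconclusive means only one of the two criteria met; inactive means mean below 40 and under half of replicates reaching 40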;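 further: 0% = median of neutral control wells and 100% = median of positive control wells; inhibitors cause a drop in the FAM fluorescence signal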
# Target sequence (Q92698 whole entry, looked up): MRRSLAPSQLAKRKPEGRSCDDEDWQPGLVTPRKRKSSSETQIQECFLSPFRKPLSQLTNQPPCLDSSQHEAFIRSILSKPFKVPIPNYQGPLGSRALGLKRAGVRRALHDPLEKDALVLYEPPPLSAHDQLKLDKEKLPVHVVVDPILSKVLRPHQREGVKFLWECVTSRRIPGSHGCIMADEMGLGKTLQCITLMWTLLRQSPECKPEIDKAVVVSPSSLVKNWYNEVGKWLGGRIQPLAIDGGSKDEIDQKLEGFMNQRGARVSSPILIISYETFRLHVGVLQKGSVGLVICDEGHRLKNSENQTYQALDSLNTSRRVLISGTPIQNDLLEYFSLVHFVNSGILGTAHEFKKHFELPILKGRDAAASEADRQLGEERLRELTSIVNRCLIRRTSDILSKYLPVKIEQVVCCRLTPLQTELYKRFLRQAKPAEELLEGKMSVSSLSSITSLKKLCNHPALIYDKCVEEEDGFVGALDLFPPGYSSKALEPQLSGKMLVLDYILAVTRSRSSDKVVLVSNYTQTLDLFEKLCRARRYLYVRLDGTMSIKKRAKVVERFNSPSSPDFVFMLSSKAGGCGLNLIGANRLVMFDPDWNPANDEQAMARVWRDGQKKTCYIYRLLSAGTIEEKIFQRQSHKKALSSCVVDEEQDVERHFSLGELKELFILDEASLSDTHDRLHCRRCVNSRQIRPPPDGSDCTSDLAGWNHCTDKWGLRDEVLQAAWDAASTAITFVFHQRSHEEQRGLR
# AF4-AF9 inh = blocks AF4 peptide binding to human AF9; actives 0.47% (n = 350,000); inhibition, % at 10 µM; P42568; AID 651704; AlphaScreen, biotin-AF4 peptide binding to FLAG-AF9;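 active means every replicate reaching a set inhibition limit, whatever the replicate mean, cut at about 25% in these data; inconclusive means mean inhibition reaches that limit but some replicates miss it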;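 further: 0% = plate neutral control median and 100% = total signal loss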
# * = called active by the depositor; i = inactive; ? = inconclusive; nt = no result shown. The list is not random: actives were taken first. Their share in the collection is about 3.1%.
SMILES,dFosB activator,INS-1E GSIS act,DENV2 CPE rescue,RAD52 inh,RAD54 branch,AF4-AF9 inh
O=C1NC(=O)N(c2cccc(Cl)c2)C(=O)/C1=C\c1ccc(Sc2nc3ccccc3[nH]2)o1,48.9*,-7.9,3.3,-350.5,nt,0.4
CCN(CC)c1ccccc1,1.6,2.8,129.2*,-2.2,-5.8,nt
CCc1ccc(-n2c(O)c(/C=N/N3CCCCC3c3cccnc3)c(=O)[nH]c2=O)cc1 (stereo unspecified),-5.8,-2.4,6.4,-72.6,nt,-0.6
CN1C2CCC1C(C(=O)O)C(OC(=O)c1ccccc1)C2 (stereo unspecified),0.9,40.4*,11.7,-15.3,6.4,nt
OC[C@@H]1Nc2ccc(C#Cc3cccnc3)cc2[C@H]2NCC[C@@H]12,nt,3.2,nt,nt,nt,nt
O=C(Cc1ccccc1)N1CC2(C1)[C@H](c1ccccc1)[C@H](CO)N2Cc1cccc(F)c1,nt,-30.9,4.9,-71.3,nt,1.7
COc1ccc(SCC2CN(C)CCC2c2ccc(F)cc2)cc1 (stereo unspecified),6.9,-29.5,25.0*,12.9,nt,2.3
O=C1C2C3CCC(O3)C2C(=O)N1c1cccc(F)c1 (stereo unspecified),nt,nt,-0.3,-3.6,-1.4,-2.8
O=P1(c2ccccc2)Nc2ccccc2N1c1ccccc1 (stereo unspecified),-5.0,-26.3,0.5,-5.4,2.2,27.6*
CC(C)[C@H](NC(=O)N1C[C@H]2C[C@@H](C1)c1cccc(=O)n1C2)C(=O)Nc1ccccc1F,-2.8,nt,58.2*,-3.1,-3.0,-0.3
COC(=O)[C@@H]1[C@@H](CO)[C@@H]2Cn3c(ccc(C4=CCCCC4)c3=O)[C@H]1N2CCc1ccccc1,nt,-4.6,-1.0,1.3,5.2,5.0
OC1CN2CCCC(O)C2C1O (stereo unspecified),nt,nt,54.6*,-1.3,nt,-0.8
O=C(O)[C@H]1[C@H](CO)[C@H]2Cn3c(ccc(-c4ccccc4F)c3=O)[C@@H]1N2C(=O)Nc1ccccc1,nt,3.9,-14.6,-10.7,-5.5,0.6
CCC(c1nnnn1-c1ccc(OC)cc1)N1CCC(n2c(=O)[nH]c3ccccc32)CC1 (stereo unspecified),nt,-13.2,11.0,-7.3,-4.5,-1.9
NS(=O)(=O)c1nc[nH]c1[N+](=O)[O-],5.0,nt,29.4*,-4.6,4.1,-1.1
NCCc1ccc(S(N)(=O)=O)cc1,-2.1,9.2,6.0,-7.6,nt,-1.2
Cc1[nH]c2ccc(OC(F)(F)F)cc2c1CCNCc1ccc(Cl)cc1,-10.9,213.8*,-5.1,28.5,11.6,23.5
COC(=O)C[C@@H]1CC[C@H]2NC[C@H](O)COC[C@@H]2O1,nt,0.7,5.3,-4.1,-3.0,-3.4
CCC(c1ccc(C)cc1)N1C(=O)C2C3CCC(O3)C2C1=O (stereo unspecified),-2.8,8.6,25.3*,-4.8,-3.8,-0.7
CC(C)NC(=O)N1C[C@@H]2N[C@H](C1)C2c1ccccc1 (stereo partly specified),nt,-10.4,nt,nt,nt,nt
CC=Cc1ccc2n(c1=O)C[C@@H]1[C@@H](CO)[C@H](C(=O)N(C)C)[C@H]2N1C (mixture of isomers),nt,11.3,1.9,1.5,-10.9,0.5
Cc1[nH]c2ccc(OC(F)(F)F)cc2c1CCNCc1cccc([N+](=O)[O-])c1,-6.0,-19.4,-1.5,-6.7,1.9,?
O=C(CCC(=O)N1C[C@H]2C[C@@H](C1)c1cccc(=O)n1C2)NCc1ccc(F)cc1,-3.7,6.7,81.0*,-12.9,-6.3,nt
Cc1ccc(OC(=O)N(C)C[C@H]2OCc3ccccc3-c3c(n(C)c4ccccc34)C(=O)N([C@H](C)CO)C[C@@H]2C)cc1,nt,-23.9,2.4,10.8,nt,8.3
O[C@H]1[C@H](O)[C@@H](O)CN2CC[C@H](O)[C@H]12,2.0,-1.1,-8.0,-11.2,6.3,-3.0
SMILES,dFosB activator,INS-1E GSIS act,DENV2 CPE rescue,RAD52 inh,RAD54 branch,AF4-AF9 inh
COc1ccc(C(=O)OC2C[C@H]3CC[C@@H](C2)N3O)cc1OC (stereo partly specified),-4.2,8.8,0.6,-14.9,-6.1,3.4
Cc1ccc2c(c1N)C(=O)c1ccccc1C2=O,3.4,8.2,30.5*,3.1,-0.5,nt
COc1ccc(C#Cc2ccc([C@@H]3[C@@H](CO)N4CCCCN(C(=O)Cc5ccccc5)C[C@@H]34)cc2)cc1,nt,-0.7,-21.8,-30.2,6.0,-5.0
COc1ccc(-n2nnnc2C(CCc2ccccc2)N2CCC(n3c(=O)[nH]c4ccccc43)CC2)cc1 (stereo unspecified),nt,-30.4,56.4*,-14.3,-2.0,-0.1
CCOC(=O)[C@]12Cc3cc(C)ccc3[C@H]1N(C1CCCCC1)C(=O)c1cc(OC)ccc12,nt,1.9,?,-13.5,nt,-1.1
COC(=O)[C@@H]1[C@@H](CO)[C@@H]2Cn3c(ccc(C4=CCCCC4)c3=O)[C@H]1N2Cc1ccccc1OC,nt,-4.5,23.8*,5.4,nt,3.7
Nc1ccccc1C(=O)OCCc1ccccc1,-2.2,-7.2,77.8*,-2.1,-15.2,nt
Cc1ccccc1NC(=O)c1cc(-c2ccccc2)n(CCCN2CCOCC2)c1C,nt,-0.1,-0.9,-8.3,-5.7,-3.7
CN1C2CCC1CC(OC(=O)c1cccc(O)c1)C2 (stereo unspecified),-12.0,10.2,28.7*,-6.4,6.3,-1.3
O=S(=O)(c1cc(Cl)cc(Cl)c1)N1Cc2cc(N3CCOCC3)ccc2-n2nncc2C1,nt,-10.0,108.0*,0.3,-6.0,1.5
CC1CN(c2cc([N+](=O)[O-])ccc2Cl)CC(C)N1 (stereo unspecified),0.6,41.2*,4.4,-1.5,nt,-2.4
COC(=O)[C@@H]1[C@@H](CO)[C@@H]2Cn3c(ccc(C4=CCCC4)c3=O)[C@H]1N2Cc1ccccn1,nt,6.8,118.1*,-50.4,-0.3,0.8
CCCN(CCC)CCc1c[nH]c2ccccc12,nt,3.4,8.1,0.7,nt,nt
CCOc1cccc(CNCCc2c(C)[nH]c3ccc(OC(F)(F)F)cc23)c1O,-17.8,-50.5,-0.7,21.2,12.1,39.5*
CCNc1nc(Cl)nc(NC(C)C)n1,3.5,71.4*,nt,nt,nt,nt
CCCCOC(=O)c1ccccc1N,1.0,-0.7,5.7,-21.6,1.8,nt
CC1CN(O)C2CCc3nonc3C12O (stereo unspecified),16.2*,14.4,nt,nt,-3.5,nt
COc1ccc(CCN)cc1O,-0.5,4.1,0.8,-5.5,-16.0,-2.3
CC(=NC(C)c1ccccc1)c1c(O)[nH]c(=O)[nH]c1=O (stereo unspecified),-2.9,103.5*,nt,nt,-7.3,nt
FC(F)(F)CN1C[C@@H]2C(c3ccc(Br)cc3)[C@H](C1)N2CC1CC1 (stereo partly specified),nt,2.9,nt,nt,nt,nt

# High-throughput results: PubChem, Broad Institute
